Pf growth 48h: P. falciparum growth inhibition at 48 hours (one generation). P. falciparum luciferase growth in erythrocytes, 48 h. Potency, µM (titrated, usually from 28.7 µM), without a hit: at the top dose activity change, negative = inhibition, actives largely listed as inhibitors. actives 5.9% (n = 310,000); also: % is scaled to controls: 0 for no effect and ±100 for the full control effect
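Growth was read as firefly luciferase luminescence after a 48 h, 37 C, 5% CO2 exposure of compounds to reporter-bearing P. falciparum cultures (0.1% parasitemia, 2% hematocrit final) in Albumax-supplemented RPMI 1640.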
AMA1 RON2 block: AMA1-RON2 (P. falciparum) interaction inhibition; Potency, µM (doses to about 58.2 µM), for the others: at the top dose activity change, negative = inhibition, actives largely listed as inhibitors; AlphaScreen AMA1-biotinylated RON2 peptide binding; actives 0.2% (n = 360,000);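 also: 0% = vehicle wells and -100% = peptide control; nearly all actives have a fitted effect of over 45% in size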
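AMA1 (3D7) with his tag at 25 nM final met compounds first, then biotinylated RON2 peptide at 25 nM; detection used donor plus acceptor beads, 10 µg/mL apiece, read by AlphaScreen after 30 min at room temperature.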
Sm TGR block: blocks Schistosoma mansoni thioredoxin glutathione reductase; purified TGR, DTNB reduction, TNB absorbance 405 nm; AID 485364; Potency, µM (doses to about 114 µM), for the others: at the highest dose activity change, negative = inhibition, hits mostly inhibitors; actives 3% (n = 360,000); also: % is scaled to controls: 0 for no effect and ±100 for the full control effect; nearly all actives have a fitted effect of over 60% in size
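TGR 20 nM + NADPH 100 uM (dispensed conc.), cpd preinc 15 min RT; start with NADPH (500 uM addition) then DTNB (15 mM addition). Kinetic TNB absorbance, 405 nm filter. Four-parameter Hill fit across titration.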
NS1 inh: blocks influenza NS1 protein function | Potency, µM (titrated, usually from 46.1 µM), for the others: at the top dose activity, positive = more growth | actives 0.4% (n = 270,000); calls by dose curve; also: actives are rising curves; nearly all actives have a fitted effect of over 50% in size
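Growth recovery, yeast-based: influenza A NS1 expressed in S. cerevisiae causes slow growth, and suppressors are detected by OD600. The parent strain without NS1 is used as positive control.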
Pf growth 96h: P. falciparum growth inhibition at 96 hours; actives 6.9% (n = 320,000); P. falciparum luciferase reporter growth, 96 h; Potency, µM (highest dose often 28.7 µM), for inactives: at the highest dose activity change, negative = inhibition, most hits filed as inhibitors; also: % is scaled to controls: 0 for no effect and ±100 for the full control effect
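Two parasite generations (96 h, 37 C, 5% CO2) of compound exposure in infected erythrocytes (0.05% parasitemia, 2% hematocrit). Luciferase-reporter P. falciparum; decreased luminescence indicates inhibited growth, aimed at apicoplast-acting delayed death.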
* hit, by the source's call. This is a sample that favours compounds with a hit; in the whole collection about 11% have one here. Unless noted, calls follow the shape of the dose curve; as a rule, active = well fitted curve in the direction sought with a large enough effect; inconclusive = small, poorly fitted or top-dose-only effect, or another doubt; inactive = no such curve, though single readings can be large; an effect the other way counts as inactive or inconclusive. Potency is read from the fitted curve at half-maximal effect.

For Cc1cccc(CN2C(=O)NC(c3ccccc3)(c3ccccc3)C2=O)c1 the results were Pf growth 48h 10.4µM*, AMA1 RON2 block 8.4%, Sm TGR block -11.3%, NS1 inh -29.8% and Pf growth 96h inconclusive.
`Cc1ccc(O)c(N)c1` gave Pf growth 48h inconclusive, AMA1 RON2 block -2.6%, Sm TGR block inconclusive and Pf growth 96h inconclusive.
O=c1cc(C(F)(F)F)[nH]c(=S)n1-c1ccccc1 was read as Pf growth 48h 6.8%, AMA1 RON2 block 1.3%, Sm TGR block 22.4µM*, NS1 inh 2.7% and Pf growth 96h 3.4%.
`COc1ccc(-c2c(-c3cc(OC)cc(OC)c3)n(C)c3ccc(-c4ccc(N(C)C)nc4)cc23)cc1` gave Pf growth 48h inconclusive, AMA1 RON2 block inconclusive, Sm TGR block -6.0% and Pf growth 96h inconclusive.
`CCCC(=O)NCC(c1ccc2c(c1)OCO2)N1CCN(c2ccccc2)CC1` (stereo not given) gave Sm TGR block 2.7%.
COc1ccccc1N(CC(=O)NCC1CCCO1)C(=O)CNS(=O)(=O)c1ccc(Cl)cc1 (stereo not given) was read as Pf growth 48h inconclusive, AMA1 RON2 block -1.7%, Sm TGR block -5.5%, NS1 inh -69.7% and Pf growth 96h -10.4%.
`O=C(c1ccco1)[C@@H]1[C@@H]2C(=O)N(c3ccccc3)C(=O)[C@@H]2C2c3ccccc3C=CN21` (stereo not given in full) gave Pf growth 48h -4.2%, AMA1 RON2 block -0.3%, Sm TGR block 56.2µM*, NS1 inh inconclusive and Pf growth 96h 4.65µM*.
`CCOC(=O)c1coc(CNC(=O)c2c(C)oc3c2CCCC3)c1` gave Pf growth 48h -10.3%, AMA1 RON2 block 2.8%, Sm TGR block -17.3%, NS1 inh -18.9% and Pf growth 96h -8.8%.
Screening CCOc1ncccc1C(=O)Nc1cccc(S(=O)(=O)N2CCCCC2)c1 returned Pf growth 48h inconclusive, AMA1 RON2 block 2.5%, Sm TGR block -1.8% and Pf growth 96h 7.38µM*.
`CN(C)c1ccc(NC2=C([N+](=O)[O-])CS(=O)(=O)C2)cc1` gave Pf growth 48h -3.8%, AMA1 RON2 block 0.0%, Sm TGR block 2.24µM* and NS1 inh 2.6%.
`CC(C)(C)n1nnnc1C(c1cc2cc3c(cc2[nH]c1=O)OCO3)N1CCN(c2ccccc2)CC1` (stereo not given) gave Pf growth 48h 1.65µM*, AMA1 RON2 block 1.3%, Sm TGR block -35.8%, NS1 inh 1.0% and Pf growth 96h -20.7%.
Screening S=c1nccc(-c2ccc3c(c2)CCO3)[nH]1 returned Pf growth 48h 24.2%, AMA1 RON2 block 75.3%, Sm TGR block 35.5µM*, NS1 inh 15.1% and Pf growth 96h -9.3%.
For COCC(=O)N1CCC(Oc2ccc(C(=O)NCc3cc(C)no3)cc2)CC1 the results were Pf growth 48h 8.2%, AMA1 RON2 block 17.9%, Sm TGR block -4.1%, NS1 inh inconclusive and Pf growth 96h 4.15µM*.
Screening Cc1ccc(C(=O)N/C(=C\c2ccc(-c3cc(Cl)ccc3Cl)o2)C(=O)NCc2cccnc2)cc1 returned Pf growth 48h 25.2%, AMA1 RON2 block -5.2%, Sm TGR block -3.9%, NS1 inh -34.1% and Pf growth 96h inconclusive.
Screening CCOc1ccc(NC(=O)c2oc3ccccc3c2NC(=O)C(C)(C)C)cc1 returned Sm TGR block -5.3%.
For CN(C)S(=O)(=O)c1ccc(N2CCCC2)c(C(=O)NNC(=O)c2ccccc2)c1 the results were Pf growth 48h 7.38µM*, AMA1 RON2 block 28.0%, Sm TGR block -15.7% and Pf growth 96h inconclusive.
For CC(C)(CCl)C(=O)Nc1ccnc(-c2ccncc2)n1 the results were Pf growth 48h -13.9%, AMA1 RON2 block -1.6%, Sm TGR block 14.0% and Pf growth 96h -18.4%.
`O=C(CCc1ccccc1)NNC(=O)COc1ccccc1Cl` gave Pf growth 48h inconclusive, AMA1 RON2 block 105.7%, Sm TGR block 2.4%, NS1 inh 2.0% and Pf growth 96h 3.6%.
COc1cc(/C=N/NC(=O)c2cc(-c3ccccc3Cl)nc3ccccc23)cc(OC)c1O was read as AMA1 RON2 block 44.9%.
